# This is part of a sample that, as a whole, favours compounds with a hit. Of some 83,000 tested, about 20% had one in any assay.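 48-hour exposure, single concentration, 96-well plates; percent growth endpoint where 0 means no net growth. Active: below 10.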 Unmarked numbers belong to inactive results. Calls of active or inactive are those of the source.
# How the values were obtained:
# Test in all cases: NCI-60 one-dose screen, 48 h (100 = growth as untreated, 0 = no growth, -100 = all killed)
# Conditions in all cases: 10 µM unless noted
# HCT-15 colon = tested on: HCT-15 colon
# HT29 colon = tested on: HT29 colon
# SNB-75 CNS = tested on: SNB-75 CNS
# SNB-19 CNS = tested on: SNB-19 CNS
# U251 CNS = tested on: U251 CNS
# PC-3 prostate = tested on: PC-3 prostate
# SK-MEL-5 melanoma = tested on: SK-MEL-5 melanoma
# UACC-62 melanoma = tested on: UACC-62 melanoma
# LOX IMVI melanoma = tested on: LOX IMVI melanoma
# SK-MEL-28 melanoma = tested on: SK-MEL-28 melanoma
SMILES,growth (HCT-15 colon),growth (HT29 colon),growth (SNB-75 CNS),growth (SNB-19 CNS),growth (U251 CNS),growth (PC-3 prostate),growth (SK-MEL-5 melanoma),growth (UACC-62 melanoma),growth (LOX IMVI melanoma),growth (SK-MEL-28 melanoma)
CCN1CCN(Cc2ccc(C(=O)Nc3nc4ccc(Oc5ccnc(C(=O)NC)c5)cc4s3)cc2C(F)(F)F)CC1,6.98% (active),3.42% (active),75.9%,66.6%,41.9%,46.1%,17.7%,24.6%,-11.8% (active),-66.5% (active)
CN(C)CCn1c2ccc(N)cc2c2nc3ccccc3nc21,21.1%,21.3%,54.2%,32.1%,33.4%,38.6%,27%,35.2%,9.95% (active),54.5%
Cc1cc(=O)n2nc(-c3cn(C)c4ccc(Cl)cc34)sc2n1,86.4%,104%,97%,96.6%,98.5%,86.2%,88.8%,86.8%,85.4%,100%
O=S(=O)(Nc1ccc(I)c(Cl)c1)c1ccc(-c2cnc(C3CC3)o2)cc1,27.8%,8.12% (active),-13% (active),42.7%,31%,20.4%,16.8%,31.2%,36.1%,59.7%
CN1CCN(Cc2ccc(NC(=O)c3cncc(C#Cc4cnc5ccc(O[C@H]6CCOC6)nn45)c3)cc2C(F)(F)F)CC1,-49.3% (active),-67.8% (active),-95.9% (active),-69.2% (active),-85.4% (active),-9.05% (active),-95.2% (active),-45.3% (active),-88.1% (active),-80.3% (active)
CNC(=O)c1cc(Oc2ccc3nc(NC(=O)c4cccc(C(F)(F)F)c4)sc3c2)ccn1,98.1%,106%,90.7%,93.3%,104%,102%,101%,85%,99.3%,89.8%
Cc1ccc(NC(=O)c2cccc(CN3CCN(C)CC3)c2)cc1Oc1ccc(-c2[nH]nc3ncnc(N)c23)cc1,86.1%,5.69% (active),66.8%,81.9%,64.6%,72.9%,76.7%,73%,29.9%,72.9%
O=S(=O)(NCCCNc1nccc(-n2cnc3ccccc32)n1)c1ccc(F)cc1,82.8%,92.8%,82.5%,92.6%,93.8%,69.3%,2.63% (active),61.6%,74%,97.9%
CCC(CC)n1c(=O)c(SC2=NC3C(NN2)N(CC)C(=O)N3CC)c(C(=O)O)c2ccccc21 (stereo not given),14.2%,2.44% (active),39.6%,35.2%,14.8%,23.9%,6.37% (active),22.5%,23%,65.4%
C#C[C@]1(O)CC[C@H]2[C@@H]3CC=C4c5sc(Nc6cc(OC)ccc6OC)nc5CC[C@]4(C)[C@H]3CC[C@@]21C,10.3%,21.1%,2.31% (active),38.3%,26.1%,18.9%,6.5% (active),-14% (active),5.19% (active),-46.6% (active)
COc1ccc([C@H]2[C@H](O)C(=O)N2c2cc(OC)c(OC)c(OC)c2)cc1,9.24% (active),-2.31% (active),49.6%,29%,8.04% (active),13.9%,0.112% (active),20.6%,15.1%,62.8%
O=C(O)CNS(=O)(=O)c1ccc(Oc2ccc(S(=O)(=O)NCC(=O)O)cc2)cc1,102%,99.3%,66.6%,98.1%,99.3%,98.6%,101%,99%,99.8%,101%
CCn1c2ccc(/C=N/NS(=O)(=O)CCN(C)C)cc2c2cc(/C=N/NS(=O)(=O)CCN(C)C)ccc21,108%,103%,107%,100%,99.8%,100%,-96.7% (active),98.6%,98.6%,106%
O=C(NCCCNc1cc(-c2cn(-c3ccccc3)nc2-c2cccc(O)c2)ccn1)Nc1cccc(C(F)(F)F)c1,-25.3% (active),9.99% (active),45%,42.8%,33.5%,27.1%,37.8%,19.9%,8.34% (active),-12.1% (active)
CC(=O)Nc1nc2c(s1)C1=CC[C@H]3[C@@H]4CC[C@H](C(C)=O)[C@@]4(C)CC[C@@H]3[C@@]1(C)CC2,26.4%,27.7%,47.8%,69%,44.4%,43%,93.6%,73.7%,59.6%,49%
O=C(CN1CCN(c2cc(=O)n(-c3ccccc3)c3ccccc23)CC1)Nc1ccc([N+](=O)[O-])cc1,95.1%,105%,88%,87.1%,93.9%,84.7%,74.1%,63.4%,89.3%,101%
C=CCn1c(SCC(=O)Nc2ccc(OC)cc2)nnc1-c1ccc(Cl)cc1,73.7%,105%,97.4%,91.7%,105%,95.1%,96.4%,81.5%,93.8%,92.5%
CN1CCN(c2ccc3c(c2)nc(NNC(=O)c2ccncn2)c2cccn23)CC1,25.1%,32.7%,61.9%,35.1%,34%,46.5%,13.7%,22.2%,11.4%,28.3%
O=C(CSc1nnc(-c2cccs2)n1-c1ccccc1)Nc1ccc(F)cc1,93.6%,101%,104%,91%,99.5%,99%,97.6%,67.9%,97.9%,104%
COc1ccc(C2C(C#N)=C(N)Oc3c2sc2ccc(C)cc32)cc1 (stereo not given),19.2%,25.3%,-3.3% (active),38.6%,26.9%,33.1%,2.75% (active),23.4%,38%,55.6%
Cc1ccc(S(=O)(=O)N/N=C/c2cn(-c3ccc(F)cc3)nc2-c2ccc(S(C)(=O)=O)cc2)cc1,99.4%,105%,110%,97.1%,101%,95.4%,102%,91.6%,100%,106%
Nc1cc(F)ccc1NC(=O)c1ccc(NC(=O)C/C=C/c2cccnc2)cn1,19.8%,11.4%,31.9%,31.7%,17.9%,36.9%,-58.1% (active),5.97% (active),16.6%,-9.71% (active)
CCN1C(=O)N(CC)C2SC(N/N=C/c3ccc(OC)cc3)=NC21 (stereo not given),12%,15.1%,27.3%,23%,24.5%,28.9%,-0.548% (active),38.4%,3.58% (active),60.2%
C=CCn1c(SCC(=O)Nc2cccc(C(=O)/C=C/c3cccc([N+](=O)[O-])c3)c2)nc2ccccc2c1=O,79.3%,94.9%,85.5%,90.2%,87.9%,87.4%,98.6%,77.2%,72.8%,95.4%
CCOC(=O)C1=C(C)N=C2Sc3ccccc3N2C1c1ccccc1 (stereo not given),77.8%,-72.7% (active),87.1%,95.5%,103%,78.2%,85.8%,65.8%,84.3%,109%
Brc1cccc(/C=N/Nc2nc(N/N=C/c3cccc(Br)c3)nc(N3CCOCC3)n2)c1,-8.94% (active),6.61% (active),107%,77.9%,42.7%,36.5%,20.7%,56%,5.23% (active),17.1%
